Calls of active or inactive are those of the source. Rule for the calls: active = hit-call score of the fitted dose curve at least 0.9, where 1 is the maximum; inactive = score below 0.9.
Experiments:
[1] = molecular target: Nuclear respiratory factor 1 (Homo sapiens) (UniProt Q16656); experiment: ATG_NRF1_CIS: Attagene CIS-FACTORIAL HepG2 Assay for human Nuclear Respiratory Factor 1 (NRF1) Orphan Gene (AID 2282987); settings: HepG2 NRF1 cis-element reporter, Attagene multiplex; actives raise or lower the signal
Nuclear respiratory factor 1 (Homo sapiens), sequence (Q16656 whole entry, looked up): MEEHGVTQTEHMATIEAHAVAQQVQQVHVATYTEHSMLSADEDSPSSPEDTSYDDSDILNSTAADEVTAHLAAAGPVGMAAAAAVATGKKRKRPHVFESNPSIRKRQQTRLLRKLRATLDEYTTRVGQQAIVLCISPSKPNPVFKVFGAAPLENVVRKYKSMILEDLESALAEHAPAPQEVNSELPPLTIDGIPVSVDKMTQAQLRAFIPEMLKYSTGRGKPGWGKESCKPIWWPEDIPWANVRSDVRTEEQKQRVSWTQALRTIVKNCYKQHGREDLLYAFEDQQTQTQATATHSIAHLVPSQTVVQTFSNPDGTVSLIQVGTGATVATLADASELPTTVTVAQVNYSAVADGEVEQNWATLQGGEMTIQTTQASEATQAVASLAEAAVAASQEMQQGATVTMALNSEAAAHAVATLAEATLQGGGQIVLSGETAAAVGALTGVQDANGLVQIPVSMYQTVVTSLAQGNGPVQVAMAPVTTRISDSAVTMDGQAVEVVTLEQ
Procedure, shortened: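 Human hepatoma HepG2 cells carrying transfected promoter-regulated reporter units were incubated with test chemicals for 24 h. Reporter transcripts were measured by RT-PCR plus capillary electrophoresis, and endpoints derived by bidirectional fitting with DMSO as baseline.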

[2] = ATG_NFI_CIS: Attagene CIS-FACTORIAL HepG2 Assay for human Nuclear Factor I (NFI) (AID 2282989); settings: HepG2 cis-regulatory reporter, NFI response element transcription; actives raise or lower the signal
Procedure, shortened: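 Transient MRTU transfection of HepG2 → 24 h chemical dosing → total RNA, oligo(dT) RT → PCR, 6-FAM primer extension, HpaI cut → capillary electrophoresis. Endpoint fitted bidirectionally relative to DMSO.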

[3] = molecular target: Myc proto-oncogene protein (Homo sapiens) (UniProt P01106); experiment: ATG_Myc_CIS: Attagene CIS-FACTORIAL HepG2 Assay for human Myelocytomatosis (Myc) Proto-Oncogene Transcription Factor (AID 2282990); settings: HepG2, Attagene cis-reporter transcription factor activity; actives raise or lower the signal
Myc proto-oncogene protein (Homo sapiens), sequence (P01106 whole entry, looked up): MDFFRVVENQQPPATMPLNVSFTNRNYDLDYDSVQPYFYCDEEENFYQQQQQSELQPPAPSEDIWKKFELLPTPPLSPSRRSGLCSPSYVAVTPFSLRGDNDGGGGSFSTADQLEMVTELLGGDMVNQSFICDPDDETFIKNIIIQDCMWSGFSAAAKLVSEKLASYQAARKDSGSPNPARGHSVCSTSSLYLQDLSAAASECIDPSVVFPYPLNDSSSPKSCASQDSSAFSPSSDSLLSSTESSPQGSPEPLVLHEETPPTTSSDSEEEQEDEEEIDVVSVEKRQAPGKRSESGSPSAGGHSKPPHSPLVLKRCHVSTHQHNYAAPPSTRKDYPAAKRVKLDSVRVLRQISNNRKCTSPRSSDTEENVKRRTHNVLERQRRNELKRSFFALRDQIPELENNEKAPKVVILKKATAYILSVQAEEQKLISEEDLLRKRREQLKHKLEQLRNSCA
Procedure, shortened: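 Cells of the HepG2 human liver line bear multiple cis-driven reporter transcription units. Reporter mRNA after 24 h exposure is reverse-transcribed, amplified, labelled and resolved by capillary electrophoresis, with gain- or loss-of-signal fitting relative to DMSO.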

[4] = ATG_Oct_MLP_CIS: Attagene CIS-FACTORIAL HepG2 Assay for human Octamer-Binding Transcription Factor (Oct) (AID 2282993); settings: HepG2 Attagene cis-factorial Oct reporter, mRNA; actives raise or lower the signal
Procedure, shortened: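 Transient MRTU transfection of HepG2 → 24 h compound treatment → RNA isolation, reverse transcription, PCR → 6-FAM primer extension, HpaI digest → capillary electrophoresis. Activity fitted both directions against DMSO.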

[5] = molecular target: Cellular tumor antigen p53 (Homo sapiens) (UniProt P04637); experiment: ATG_p53_CIS: Attagene CIS-FACTORIAL HepG2 Assay for human p53 Transcription Factor (AID 2282994); settings: HepG2 p53 cis-element reporter, Attagene mRNA; actives raise or lower the signal
Cellular tumor antigen p53 (Homo sapiens), sequence (P04637 whole entry, looked up): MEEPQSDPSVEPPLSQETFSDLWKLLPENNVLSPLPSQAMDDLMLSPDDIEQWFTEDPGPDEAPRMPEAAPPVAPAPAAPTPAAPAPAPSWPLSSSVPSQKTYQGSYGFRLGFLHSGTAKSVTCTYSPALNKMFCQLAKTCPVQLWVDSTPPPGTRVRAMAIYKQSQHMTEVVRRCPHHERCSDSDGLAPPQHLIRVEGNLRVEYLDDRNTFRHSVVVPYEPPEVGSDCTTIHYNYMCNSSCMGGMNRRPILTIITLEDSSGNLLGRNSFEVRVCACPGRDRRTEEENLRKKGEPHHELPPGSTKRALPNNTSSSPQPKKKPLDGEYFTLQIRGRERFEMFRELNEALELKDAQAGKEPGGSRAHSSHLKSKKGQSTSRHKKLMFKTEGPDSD
Procedure, shortened: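 Transiently transfected HepG2 (multiple cis reporter transcription units); exposure 24 h; reporter RNA via RT-PCR, 6-FAM extension, 2 h HpaI digest at 37 C, CE detection; DMSO baseline.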

[6] = ATG_NRF2_ARE_CIS: Attagene CIS-FACTORIAL HepG2 Assay for human Nuclear Factor Erythroid 2 Related Factor 2 (NFR2) response to Antioxidant Response Elements (ARE) (AID 2282992); settings: HepG2 Attagene ARE/NRF2 reporter, transcription factor activity; actives raise or lower the signal;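 for AC50: reporter mRNA level measured by RT-PCR and capillary electrophoresis fluorescence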
Procedure, shortened: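 Fluorescence intensity of reporter-specific cDNA fragments, separated by capillary electrophoresis, reflects mRNA induction in transfected HepG2 cells at 24 h. Activity is fitted bidirectionally, DMSO serving as baseline.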

[7] = BSK_3C_TissueFactor: BioMAP Diversity Plus: 3C Assay for Tissue Factor Biomarker Activity (AID 2282997); settings: BioMAP 3C HUVEC, tissue factor biomarker readout; actives raise or lower the signal
Procedure, shortened: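 HUVEC, 3C system, 24 h post-dose; Tissue Factor by ELISA; bidirectional fit vs DMSO baseline.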

[8] = BSK_3C_uPAR: BioMAP Diversity Plus: 3C Assay for Urokinase-type plasminogen activator receptor (uPAR) Biomarker Activity (AID 2282998); settings: BioMAP 3C HUVEC, uPAR biomarker ELISA; actives raise or lower the signal
Procedure, shortened: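 ELISA readout of uPAR on human vascular endothelium (umbilical vein primary cells), taken 24 h after chemical dosing. Increases and decreases are both fitted relative to DMSO vehicle.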

[9] = BSK_3C_VCAM1: BioMAP Diversity Plus: 3C Assay for Vascular cell adhesion molecule 1 (VCAM1) Biomarker Activity (AID 2282999); settings: BioMAP 3C HUVEC, VCAM1 ELISA, cytokine-stimulated; actives raise or lower the signal
Procedure, shortened: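 Activity fitted in both directions relative to DMSO, with ELISA measurement of the surface marker on primary HUVEC (3C) at 24 h post-treatment; parallel SRB staining (0.1% SRB, TCA-fixed, 560 nm) flagged overt cytotoxicity.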

[10] = ATG_NF_kB_CIS: Attagene CIS-FACTORIAL HepG2 Assay for human Nuclear Factor Kappa B (NF-kB) (AID 2282991); settings: HepG2 Attagene cis-factorial NF-kB reporter mRNA; actives raise or lower the signal
Procedure, shortened: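 Multiplexed cis-reporter assay in transiently transfected HepG2. 24 h treatment; RNA isolated, RT-PCR, labelled fragments resolved by CE. DMSO baseline.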

Measured: AC50

CCCCCCCCCCO[C@@H]1O[C@H](CO)[C@@H](O)[C@H](O)[C@H]1O
inactive: [1] | [2] | [3] | [4]

C=COCC1CCC(COC=C)CC1 (stereo not given)
inactive: [1] | [2] | [3] | [4] | [5]

CCC(C)(CCCC(C)C)OC(C)=O (stereo not given)
inactive: [1] | [2] | [3] | [6] | [4] | [5]

CCCO[Si](OCCC)(OCCC)OCCC
inactive: [1] | [2] | [3] | [4] | [5] | [7] | [8] | [9]

CC(O)CNCC(C)O (stereo not given)
inactive: [1] | [2] | [3] | [4] | [5]

C=C(C)C(=O)OCCN(C)C
inactive: [1] | [2] | [3] | [6] | [5]

C[N+](C)(C)CCO
inactive: [1] | [2] | [3] | [4]

CCC(=O)OC(C)(C)C1CC=C(C)CC1 (stereo not given)
inactive: [1] | [2] | [3] | [4] | [5]
active: [6] 127 µM

CN1CCc2cccc3c2[C@H]1Cc1ccc(O)c(O)c1-3
inactive: [2] | [3] | [4] | [5]
active: [1] 3.59 µM | [6] 5.05 µM

COc1ccc(N)c(C)c1
inactive: [1] | [3] | [10] | [4]
active: [6] 46.3 µM

CC1=CCC(=C(C)C)CC1
inactive: [1] | [2] | [3] | [4] | [5]
active: [6] 32 µM

O=C1CCC(=O)N1
inactive: [1] | [3] | [10] | [6] | [4]

COC(=O)c1cccc(C(=O)OC)c1
inactive: [1] | [2] | [3] | [4] | [5]

ClCCOCCOCCCl
inactive: [1] | [2] | [3] | [5]
active: [6] 54.7 µM

C=CC(=O)OCC(CO)(COC(=O)C=C)COC(=O)C=C
active: [7] 0.137 µM | [8] 0.443 µM | [9] 0.0478 µM
inactive: [1] | [2] | [3] | [6] | [4]

CC/C=C\CCCCO
inactive: [1] | [3] | [10] | [6] | [4] | [5]

NNC(=O)OCc1ccccc1
inactive: [1] | [3] | [10] | [6] | [4]

C=CC(C)(CCC=C(C)C)OC(=O)CC (stereo not given)
inactive: [1] | [2] | [3] | [5]
active: [6] 68.1 µM

Cc1cccc(C)c1
inactive: [1] | [2] | [3] | [4]

CCCCCCCCCC(=O)OCC
inactive: [1] | [2] | [3] | [6] | [5]
active: [7] 28.7 µM | [8] 29.1 µM | [9] 32.5 µM

CC1(C)[C@H](C=C(Cl)Cl)[C@H]1C(=O)OCc1cccc(Oc2ccccc2)c1
inactive: [1] | [2] | [3] | [6] | [4] | [5] | [7] | [8] | [9]

O=C(O)c1ccco1
inactive: [1] | [2] | [3] | [6] | [4] | [5]

C1COCO1
inactive: [1] | [3] | [10] | [6]

O=C(O)c1cccc(Cl)n1
inactive: [1] | [3] | [10] | [6] | [4] | [5]

CC1COC(=O)O1 (stereo not given)
inactive: [1] | [2] | [3] | [6] | [4] | [5]

CCOC(=O)COC(=O)c1ccccc1C(=O)OCC
inactive: [1] | [2] | [3] | [6] | [5]

N=C1N=C(N)c2ccccc21
inactive: [1] | [2] | [3] | [4]

CCCCCCCC1CCCC1=O (stereo not given)
inactive: [1] | [2] | [3] | [6] | [4] | [5]
active: [7] 33 µM | [8] 34.5 µM | [9] 35.8 µM

CCCCN(CCCC)CCCCCCN(CCCC)CCCC
inactive: [1] | [3] | [6] | [4] | [5]
